14 compounds from PubChem BioAssay (NCATS) can be followed below.

Values joined by “and” are separate entries in the source; they are usually repeats but may differ in a detail not shown here. Equal entries are not always repeated. Results filed as inconclusive are left out. Values without a mark were called inactive. Active and inactive are the calls of the source. Calls come from the whole dose curve; as a rule, active = well fitted curve in the direction sought with a large enough effect; inconclusive = small, poorly fitted or top-dose-only effect, or another doubt; inactive = no such curve, though single readings can be large; an effect the other way counts as inactive or inconclusive.

The test system of one test is HEK293. Description: Cytotoxic Profiling of Annotated Libraries Using Quantitative High-Throughput Screening (AID 1296008). Note: nearly all actives have a fitted effect of over 60% in size. Note: potency is the fitted concentration of half-maximal effect. Particulars: Five cell lines viability, CellTiter-Glo ATP luminescence, 48-72 h; max response: hits give low values. The essentials:
(§1)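 Cytotoxicity was measured as CellTiter-Glo ATP luminescence, read after 10 min at room temperature. Compound treatment of the cells lasted 48 or 72 hr at 37 degrees Celsius in a qHTS format.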

The test system of the next test is HaCat. The description is as above. Particulars: Five cell lines viability, CellTiter-Glo ATP luminescence, 48-72 h; max response: hits give low values. In short, it runs like this:
as §1

The subject of the next test is KB-3-1. The test is described as above. Particulars: Five cell lines viability, CellTiter-Glo ATP luminescence, 48-72 h; max response: hits give low values. The essentials:
as §1

A further test has as its system NIH3T3. The description is as above. Particulars: Five cell lines viability, CellTiter-Glo ATP luminescence, 48-72 h; max response: hits give low values. The essentials:
as §1

Another test relates to MCC-13. Kind of test: qHTS assay to identify novel small-molecules to repurpose for Merkel cell carcinoma treatment (AID 1296009). Note: nearly all actives have a fitted effect of over 60% in size. Note: potency is the fitted concentration of half-maximal effect. Particulars: MCC and control cell lines, CellTiter-Glo viability, 72 h; series mostly up to 46 µM. The essentials: (§2)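 Cell viability measured by CellTiter-Glo following 72 hr compound treatment at 37 degree celsius, with NPC and MIPE libraries tested in 8- and 11-point concentration series.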

The next test deals with MCC-26. The description is as above. The conditions noted are these: MCC and control cell lines, CellTiter-Glo viability, 72 h; series mostly up to 46 µM. The essentials: as §2
The test system of the next test is MKL-1. The description is as above. Particulars: MCC and control cell lines, CellTiter-Glo viability, 72 h; series mostly up to 46 µM. The essentials: as §2
The test system of a further test is MKL-2. The description is as above. Particulars: MCC and control cell lines, CellTiter-Glo viability, 72 h; series mostly up to 46 µM. The essentials:
as §2

A further test deals with UISO. Described as above. Particulars: MCC and control cell lines, CellTiter-Glo viability, 72 h; series mostly up to 46 µM. In short, it runs like this: as §2
The subject of a further test is WaGa. Described as above. The conditions noted are these: MCC and control cell lines, CellTiter-Glo viability, 72 h; series mostly up to 46 µM. In short, it runs like this: as §2
The test system of the next test is CRL-7250. Kind of test: Cytotoxic Profiling of Annotated Libraries Using Quantitative High-Throughput Screening (AID 1296008). Note: nearly all actives have a fitted effect of over 60% in size. Note: potency is the fitted concentration of half-maximal effect. Particulars: Five cell lines viability, CellTiter-Glo ATP luminescence, 48-72 h; max response: hits give low values. The essentials: as §1
Another test deals with C33A. Kind of test: Primary qHTS to identify gynecologic anti-cancer compounds using libraries of approved drugs and bioactive compounds (AID 1345084). Note: nearly all actives have a fitted effect of over 55% in size. Particulars: Gynecologic cancer cell panel viability, ATPlite luminescence, 48 h; series mostly up to 57.5 µM. In short, it runs like this: (§3)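 Cells, 1,000 per well, plated 16 h, then exposed 48 h at 37 C to compounds. Viability by ATPlite luminescence after 15 min at room temperature.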

A further test relates to CASKI. The description is as above. Particulars: Gynecologic cancer cell panel viability, ATPlite luminescence, 48 h; series mostly up to 57.5 µM. The essentials:
as §3

The subject of the next test is HeLa. The test is described as above. The conditions noted are these: Gynecologic cancer cell panel viability, ATPlite luminescence, 48 h; series mostly up to 57.5 µM. In short, it runs like this:
as §3

Another test concerns Es-2. The test is described as above. The conditions noted are these: Gynecologic cancer cell panel viability, ATPlite luminescence, 48 h; series mostly up to 57.5 µM. In short, it runs like this: as §3
The test system of the next test is HEK293T. Kind of test: qHTS assay to identify novel small-molecules to repurpose for Merkel cell carcinoma treatment (AID 1296009). Note: nearly all actives have a fitted effect of over 60% in size. Note: potency is the fitted concentration of half-maximal effect. The conditions noted are these: MCC and control cell lines, CellTiter-Glo viability, 72 h; at 44.8 µM (top of the series) unless noted. In short, it runs like this: as §2
% is set by controls: 0 for no effect and ±100 for the full control effect.

`OCCn1cc(-c2ccc3c(c2)CCC3=NO)c(-c2ccncc2)n1`: the max response in the test on HEK293 was 2.25%; in the test on HaCat it was 1.64%; with KB-3-1 it was -5.13%; in the test on NIH3T3, -8.29%. Moreover, the Potency result in the test on MCC-13, with MCC-26, with MKL-1, with MKL-2, in the test with UISO and in the test on WaGa was “inactive” throughout.

On to `CCc1cc(-c2n[nH]c(C)c2-c2ccc3c(c2)OCCO3)c(O)cc1O`, for which the values for the Potency with HEK293, with HaCat and in the test on NIH3T3 were 11.8 µM (active), 7.43 µM (active) and 8.33 µM (active), respectively. Further, the Potency entry with MKL-2 was “inactive”.

Take `C[C@H]1[C@H](O)O[C@@H]2O[C@@]3(C)CC[C@@H]4[C@H](C)CC[C@@H]1[C@@]24OO3`: the Potency in the test on HEK293 was 3.32 µM (active); in the test on KB-3-1, 20.9 µM (active); in the test on MKL-1, 16.6 µM (active); in the test with MKL-2, 10.5 µM (active); with UISO, 2.96 µM (active); with WaGa, 9.35 µM (active). Besides, in the test on HaCat, the max response is -7.84%.

For `CC(C)N(CCCNC(=O)Nc1ccc(C(C)(C)C)cc1)C[C@H]1O[C@@H](n2cc(Br)c3c(N)ncnc32)[C@H](O)[C@H]1O`, the figures for the Potency in the test on HEK293 and in the test on KB-3-1 were 18.7 µM (active) and 26.4 µM (active), respectively. The max response in the test on HaCat is -6.68%. Also, the Potency result with MCC-13, in the test with MKL-1, with MKL-2 and with WaGa was “inactive” each time.

`CCC[C@H](Nc1nc(-c2ccc(NC(=O)NCC)c(OC)c2)ncc1C)c1cccnc1`: the max response in the test with HEK293 was -101%; in the test on NIH3T3, -76.8%. For the same compound, the Potency in the test on KB-3-1 was 0.0047 µM (active); in the test with MCC-13, 0.0469 µM (active); in the test with MKL-2, 0.0187 µM (active).

Take `Cc1csc(-c2nnc(Nc3ccc(Oc4ncccc4-c4ccnc(N)n4)cc3)c3ccccc23)c1`: the max response in the test on CRL-7250 is -3.89% and -3.06%. The values for the Potency in the test with HaCat and in the test with WaGa were 0.148 µM (active) and 0.0118 µM (active), respectively. The Potency entry in the test with MCC-26, with UISO, in the test on C33A, in the test with CASKI and in the test with HeLa was “inactive” in each case.

As to `CC(C)(O)CC(=O)NCCn1ccc2ncnc(Nc3ccc(Oc4cccc(C(F)(F)F)c4)c(Cl)c3)c21`, the Potency in the test on HEK293 is 16.6 µM (active); in the test on HaCat it was 372 nM (active) and 3.66 µM (active). Besides, the Potency result with MCC-13, in the test with MCC-26, in the test with MKL-1, with MKL-2, with UISO and in the test with WaGa was “inactive” throughout. For the same compound, the Potency result with C33A, with Es-2 and with HeLa was “inactive” throughout.

For the compound `Nc1ccn([C@@H]2O[C@H](CO)[C@@H](O)[C@H]2O)c(=O)n1`, in the test with HEK293, the max response is -76.5%. Also, the Potency in the test with HaCat is 29.6 µM (active); in the test on NIH3T3 it was 0.526 µM (active); in the test with MKL-1 it was 9.35 µM (active); with WaGa it was 0.132 µM (active). For the same compound, in the test with MKL-2, the Potency entry was “inactive”.

As to `NC(=O)c1noc([C@H](CCCC2CCCCC2)CC(=O)NO)n1`, the Potency with HEK293 is 11.8 µM (active); in the test with NIH3T3, 18.7 µM (active) and 16.4 µM (active); in the test with MKL-1, 16.6 µM (active); in the test with UISO, 14.8 µM (active). The max response in the test with KB-3-1 was -19.6% and 9.75%. Moreover, the Potency entry in the test with MCC-26, with C33A, in the test with CASKI, with Es-2 and in the test on HeLa was “inactive” in each case.

For the compound `CC(C)(C)c1[nH]cnc1C=c1[nH]c(=O)c(=Cc2ccccc2)[nH]c1=O`, the Potency in the test on CRL-7250 was 0.0038 µM (active); in the test on KB-3-1 it was 2.41e-05 µM (active); with MCC-13, 0.0076 µM (active); in the test with MKL-2, 0.0605 µM (active); with UISO it was 0.0121 µM (active). For the same compound, the max response in the test with NIH3T3 was -78.6%. In addition, the Potency result in the test with MKL-1 is “inactive”.

`COc1cc2nccc(Oc3ccc(NC(=O)Nc4ccc(F)cc4F)c(F)c3)c2cc1OC`: the max response in the test on CRL-7250 was -18.7%. Moreover, the Potency result with MCC-13, in the test on MCC-26, in the test with MKL-2, with UISO and with WaGa was “inactive” throughout.

Take `CC(C)(C)c1nc(-c2cccc(NS(=O)(=O)c3c(F)cccc3F)c2F)c(-c2ccnc(N)n2)s1`: the max response is -10.3% with HEK293; -2.38% in the test on HaCat; -15.7% and -13.9% with KB-3-1; -11.1% and -2.7% in the test on NIH3T3. Besides, the Potency result in the test on MCC-13, in the test with MCC-26, in the test on MKL-1, in the test with MKL-2, in the test with UISO and in the test with WaGa was “inactive” in each case. Moreover, the Potency result with CASKI and in the test on HeLa was “inactive” each time.

For `Oc1cc(O)cc(C=Cc2ccc(O)c(O)c2)c1`, the compound was called inactive with HEK293 and with HEK293T. For the same compound, the values for the max response in the test with HaCat, in the test with KB-3-1 and in the test with NIH3T3 were -2.98%, -8.49% and 3.17%, respectively. Further, the Potency result with MCC-13 and in the test with MCC-26 was “inactive” in each case. The Potency in the test with WaGa was 18.7 µM (active).

Take `O=S(=O)(NCCNCC=Cc1ccc(Br)cc1)c1cccc2cnccc12`: the Potency with HEK293 is 7.43 µM (active); in the test with MKL-1, 20.9 µM (active); in the test on MKL-2 it was 5.26 µM (active); in the test on WaGa, 14.8 µM (active). Besides, the max response was -0.249% in the test on HaCat and -13.9% in the test on NIH3T3. For the same compound, the Potency entry in the test with MCC-26 is “inactive”.
